# High-throughput results deposited in PubChem BioAssay by several laboratories.
# Vif inh – HIV Vif self-association inhibitors, primary screen, imaging, HEK293T, single point | HEK293T cells, Vif self-association by quenched fluorescence, 24 h | inhibition, % at 7.49 µM | hit rate 0.35% among 340,000 | AID 602346, 2012; in the data active = inhibition above about 50%, passing the limit was not always enough
# ARNT-TACC3 inh – disruptors of ARNT/TACC3 protein interaction, primary screen, biochemical, AlphaScreen, single concentration. AlphaScreen His-ARNT PAS-B/GST-TACC3 binding, luminescence; TACC3 fragment carries E629A point mutation. hit rate 0.66% among 390,000. AID 623870, 2012. inhibition, % at 9.99 µM;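 active = mean inhibition of replicates at least 50% and at least half of replicates each reaching 50%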;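 note: 0% = complete ARNT plus TACC3 wells and 100% = ARNT alone without TACC3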
# aDG glyco up – activators of alpha-DG glycosylation, primary screen, uHTS, Pro5-aDG cells, AlphaScreen; activation, % at 10 µM; alpha-DG glycosylation AlphaScreen (IIH6); 0% Pro5, 100% B10-LARGE cell signal; hit rate 0.22% among 360,000; AID 624168, 2012;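 active = activation of at least 8% versus controls, or a plate z-score of at least 8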;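 note: Pro5 are CHO cells carrying HIG-tagged alpha-DG that lacks glycosylation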
# N-glyco inh – increase of ERlucT glycosylation luciferase signal, primary screen, N-linked glycosylation inhibitor project, D54 ERlucT cells, luminescence, set 2 | AID 588692, 2011 | reporter increase, % at 12.5 µM | hit rate 0.23% among 360,000 | D54 ERlucT glycosylation luciferase reporter, 24 h; percent of 100 nM tunicamycin response;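 active = mean luciferase reporter signal, scaled so untreated is 0 and the glycosylation-blocking control 100, at or above a set limit in every replicate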;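 note: luciferase carries N-glycosylation sites so blocking glycosylation raises the light; 0% = median of neutral control wells and 100% = median of 100 nM tunicamycin wells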
# Cardio protect – cardioprotection against H2O2-induced cell death, primary screen, uHTS, H9c2 cells, ATPLite luminescence | AID 588492, 2011 | hit rate 0.63% among 360,000 | H9c2 cardiomyocytes, H2O2 injury protection, 2 h | protection from H2O2 cell death, % at 20 µM;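 active = compounds giving at least 50% protection of heart cells from peroxide-induced death in the single-dose screen, raw or plate-pattern-corrected value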;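 note: 0% = DMSO wells with peroxide and 100% = DMSO wells without peroxide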
# The depositor's hits bear a star; . = no result given. A selection: hits, their analogues and other compounds. The true share with any hit is near 1.7%.
SMILES,Vif inh,ARNT-TACC3 inh,aDG glyco up,N-glyco inh,Cardio protect
O=C(Nc1cccnc1)c1ccc([N+](=O)[O-])s1,10.9,.,9.7*,0.1,-15.2
CCCc1ccc(Oc2coc3cc(OCC(=O)Nc4ccccc4C)ccc3c2=O)cc1,-10.2,.,-0.1,-1.6,-0.6
N#Cc1c(-c2ccco2)cc(C2CC2)nc1N,-6.8,-10.8,0.2,1.5,24.4
CC(=O)c1ccc(N2CCN(C(=O)c3cc(-c4cccnc4)nc4ccc(Br)cc34)CC2)cc1,-5.6,-5.3,-0.8,7.0,53.1*
Cc1sc2nc(SCC(=O)N3CCOCC3)[nH]c(=O)c2c1C,3.8,2.2,0.0,2.8,60.9*
O=C(C[C@H]1CC[C@H]2[C@@H](COC[C@@H](O)CN2C(=O)C2CC2)O1)NCc1ccccc1Cl,.,-10.9,.,.,.
C[C@H](CO)N1C[C@H](C)[C@@H](CN(C)C)Oc2ncc(/C=C/c3ccccc3)cc2C1=O,.,-1.9,.,.,.
CC(C)c1nc2ccc(NC(=O)C3CCCCC3)cc2[nH]1,3.7,-5.8,-0.2,-1.2,-7.7
CCN(CC)c1ccc(N=Cc2cc(Br)ccc2O)cc1,0.4,.,-0.1,1.0,-5.0
Oc1ccc(COCc2ccccc2)c2cccnc12,4.2,79.6*,-0.3,-11.2,34.4
Cc1noc(C)c1NC(=O)N(C)C[C@H]1Oc2ccc(NC(=O)C3CC3)cc2C(=O)N([C@@H](C)CO)C[C@H]1C,.,-6.3,.,.,.
C[C@H](CO)N1C[C@H](C)[C@@H](CN(C)C(=O)NC2CCCCC2)OCCCC[C@H](C)Oc2ccc(NS(=O)(=O)c3ccccc3)cc2C1=O,.,3.5,.,.,.
COc1ccc2c(c1)OC[C@H]1[C@H]2N2C(=O)c3cc(C)ccc3NC(=O)[C@@]2(C)[C@H]1c1ccccc1,-6.0,-9.4,0.3,39.1*,-3.8
CC(NC(=O)Cn1nc(C(=O)O)c2ccccc2c1=O)c1ccccc1 (stereo not given),-1.2,-5.6,-0.2,-0.4,80.8*
O=C(N/N=C/c1ccc(O)c(O)c1)c1cc(-c2ccccc2)nc2ccccc12,10.5,12.7,0.0,-3.7,61.2*
COCC(=O)N1[C@@H](CO)[C@@H]2c3ccccc3N(C(=O)c3cccc(OC)c3)C[C@@H]21,.,-9.1,.,.,.
Cc1cc(NCCCN(C)C)n2c(nc3ccccc32)c1C#N,3.1,-0.9,0.0,34.1*,12.3
Cc1ccc(NC(=O)c2sc(Cl)nc2C)c(C)c1,-17.8,-2.4,0.7,0.5,-3.1
Cc1ccc(N=Cc2cc(Br)cc(Cl)c2O)cc1,-4.6,-6.7,0.0,1.5,75.5*
O=C(N/N=C/c1cccnc1)c1cc(-c2ccccc2OCc2ccccc2)n[nH]1,-3.3,0.9,-0.1,40.9*,39.2
CC(=O)NC(CCc1ccc(Cl)c(Cl)c1)c1cccc(O)c(=O)c1 (stereo not given),5.0,.,2.0,-14.6,61.4*
C/C=C/c1ccc(OC(C)=O)c(OC)c1,-5.9,20.2*,0.0,1.9,7.7
CCOC(=O)N1CCC(NC(=O)c2cc3c(-c4ccc(OC)c(OC)c4)nn(C)c3s2)CC1,.,0.6,-0.4,0.6,62.6*
C[C@H](CO)N1C[C@H](C)[C@@H](CN(C)S(=O)(=O)c2cn(C)cn2)Oc2ccc(NC(=O)Cc3ccccc3)cc2CC1=O,.,-4.1,.,.,.
O=C1OC(Nc2cc(Br)cc3cccnc23)c2ccccc21 (stereo not given),-14.2,31.5,7.4*,10.0,-13.3
SMILES,Vif inh,ARNT-TACC3 inh,aDG glyco up,N-glyco inh,Cardio protect
CCn1c(CCNS(=O)(=O)c2ccccc2Br)nnc1SC,54.2*,-5.5,0.0,0.9,-5.0
C=C(C)CSc1nc2ncc(Cl)cc2[nH]1,68.7*,-0.4,-0.1,0.2,0.9
COc1cc(OC)cc(-c2oc3cccnc3c2C#CCCO)c1,-3.0,39.9,0.2,12.0,56.2*
COc1ccc(CNC(=O)C[C@@H]2CC[C@H](NC(=O)c3cccc(F)c3)[C@@H](CO)O2)cc1,.,30.4,.,.,.
CCCCN(C=O)c1c(CC)nc2c(OCCOc3ccccc3)cccn12,58.4*,.,0.3,-1.5,-7.6
COc1cc(CNCc2cccs2)ccc1OCc1ccccc1,-0.7,2.9,-0.1,-4.6,-0.3
O=C(C1CC1)N1CC[C@@H]2[C@H]1c1cc(-c3ccc(F)cc3)ccc1N[C@@H]2CO,.,14.1,.,.,.
COc1ccc(S(=O)(=O)N(C)C[C@@H]2OCCCC[C@H](C)Oc3ccc(NC(=O)NC(C)C)cc3C(=O)N([C@H](C)CO)C[C@@H]2C)cc1,.,-0.3,.,.,.
Cc1ncc(CO)c(/C=N/NC(=S)Nc2cccc(Cl)c2)c1O,3.3,.,-0.2,0.4,30.7
COC(=O)c1ccc(C)c(NS(=O)(=O)c2ccc3c(c2)OCCO3)c1,.,4.7,-0.1,30.8*,2.1
C[C@@H]1CN([C@H](C)CO)C(=O)c2cc(NC(=O)Nc3ccccc3)ccc2O[C@H]1CN(C)S(=O)(=O)c1cccs1,.,-2.6,.,.,.
Brc1ccc(-c2nn3c(-c4ccccn4)nnc3s2)o1,1.9,68.2*,-0.1,1.6,52.2*
COCC(=O)N(C)C[C@H]1[C@H](c2ccc(-c3cccnc3)cc2)[C@@H](CO)N1C(C)=O,.,5.5,.,.,.
C[C@H](CO)N1C[C@H](C)[C@H](CN(C)S(=O)(=O)c2ccccc2)OCCCC[C@H](C)Oc2ccc(NC(=O)CCCN(C)C)cc2C1=O,.,-2.4,.,.,.
COc1cccc(-c2coc3c(C)c4oc(=O)c(CCC(=O)O)c(C)c4cc23)c1,17.6,62.2*,0.1,2.3,-3.2
COc1ccc(-c2cc(C(F)(F)F)nc(S(=O)(=O)CCCC(=O)Nc3cc(C)on3)n2)cc1OC,88.6*,9.6,0.0,-10.5,-6.5
COc1ccccc1S(=O)(=O)N1CC[C@@H]2[C@@H](CO)Nc3ccc(Br)cc3[C@@H]21,.,36.2,.,.,.
COc1ccc2cc(C#N)c(SCC(=O)Nc3nonc3C)nc2c1,1.8,0.5,-0.1,1.9,-0.5
CCOC(=O)COc1cccc(C2NC(=O)c3ccccc3O2)c1 (stereo not given),-0.2,.,0.5,-0.9,82.7*
COc1ccc(C(=O)N/N=C/c2c(C)[nH]c(=O)[nH]c2=O)cc1,7.0,37.7*,0.1,4.2,-1.4
C[C@H](CO)N1C[C@H](C)[C@H](CN(C)C(=O)CC2CC2)Oc2ncc(C#CC(C)(C)O)cc2C1=O,.,-13.3,.,.,.
OCC(CO)(CO)N=Cc1cc(Br)ccc1O,-1.0,-7.3,-0.3,1.5,57.6*
CO[C@H]1CN(C)C(=O)c2cc(NC(=O)NC(C)C)ccc2OC[C@@H](C)N(C(=O)C2CCC2)C[C@@H]1C,.,-1.9,.,.,.
Cc1sc2nc(SCC(=O)NCc3ccco3)[nH]c(=O)c2c1C,.,0.3,0.0,-0.2,59.8*
